SMILES strings stand for the structures. Several values for one entry are separate records, joined by “and”; a condition that tells them apart may be missing. Identical values can stand only once.
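Note: TDF is a line of transformed human dermal fibroblasts of mesenchymal origin.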

The experiment deals with TDF. Put plainly: H1.0 immunofluorescence intensity relative to DMSO (% of DMSO); higher = stronger H1.0 induction, active = 120 or more. The settings on record: concentration: 10 µM; 24 h. Summed up: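 After 24 h at 37 °C with compounds at 10 µM, in triplicate, HCC1569 and TDF cells were fixed with 3.7% formaldehyde. Immunostaining used a rabbit anti-H1.0 antibody and an AlexaFluor 647 secondary, with DAPI, and six fields per well were imaged at ×10. H1.0 nuclear intensity or cell number is presented as percent of the plate control, from the median of replicates, with HCC1569 values smoothed for positional effects.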
`O=C1NC(=O)c2c1c1c3ccccc3n3c1c1c2c2ccccc2n1C1CCC3O1`: the H1.0 immunofluorescence intensity is 105 (inactive) and 100 (inactive). Next, `Cl.O=C(OC1CCN(CCCl)CC1)C(c1ccccc1)c1ccccc1` [4-Diphenylacetoxy-N-(2-chloroethyl)piperidine hydrochloride]: 89.5 (inactive); `CN1Cc2c(ccc3c2OCO3)C2C(O)Cc3cc4c(cc3C21)OCO4` (single isomer, unassigned; (+)) [(+)-Chelidonine]: 193 (active). In the case of `CN1CCC2(CCN3CCc4c(oc5ccccc45)C3C2)N(C)C1=O.Cl` (configuration not stated), the H1.0 immunofluorescence intensity was 95 (inactive).

Turning to `CC(C)C1(NC(=O)C2C=C3c4cccc5[nH]cc(c45)CC3N(C)C2)OC2(O)C3CCCN3C(=O)C(Cc3ccccc3)N2C1=O` (configuration not stated) [Ergocristine], the H1.0 immunofluorescence intensity was 92.8 (inactive).

`CC(CCc1ccccc1)NC(C)C(O)c1ccc(O)cc1.Cl` (configuration not stated) [Buphenine.HCl]: the H1.0 immunofluorescence intensity was 90 (inactive). Next, `OC1CN2CCCC(O)C2C1O` (configuration not stated) [Swainsonine]: 99.5 (inactive).

These data come from the supplement of paper PMC7156485.
